Results on 39 sequences are retold here after the OligoGym collection.
Note: reference of the scale not given here.

The first assay has as its target LGALS7B. The assay can be described thus: pooled miR-30 sensor sort-seq; sequence = guide strand. As to conditions: shRNA.
Turning to TGCTGTTGAAGACCACCTCCGA, the sensor-assay potency score (higher = more potent) was -0.584.

TTACATGGAACCTGCTGGCATT came in with a sensor-assay potency score (higher = more potent) of -1.13.

With TTGAAGACCACCTCCGACGTGT, the sensor-assay potency score (higher = more potent) was found to be 0.725.

Sequence ATGATGAGCACCTCGAAGGGCT registered a sensor-assay potency score (higher = more potent) of -0.649.

Take TTGCTGTTGAAGACCACCTCCG: the sensor-assay potency score (higher = more potent) was -0.31.

TGAAATGCAGGGCGGCATCGGA returned a sensor-assay potency score (higher = more potent) of -1.07.

Consider TTGGGAGGAACCAAGCCGCGAA, for which the sensor-assay potency score (higher = more potent) is -0.897.

For a further assay, the target named is LHCGR. The assay is described as above. As to conditions: shRNA.
In the case of TAACTCAGCACATTTGTAGTGT, the sensor-assay potency score (higher = more potent) is 0.247.

TTCACTTTCCTTACTGTGCTTT: the sensor-assay potency score (higher = more potent) came to 0.168.

TAATCGCAGCTTTTGGTCCAGG: the sensor-assay potency score (higher = more potent) is -1.08.

Sequence TTGACAAATGTTTCTCTTGATG yielded a sensor-assay potency score (higher = more potent) of -1.44.

Take TTTGGTGGAAGAAATATCCAAG: the sensor-assay potency score (higher = more potent) is -0.193.

For the sequence TAAGCTGAAAAATCTTTCCTTC, the sensor-assay potency score (higher = more potent) amounted to 0.265.

TTATTTGATCCAGTGAAGCCAT registered a sensor-assay potency score (higher = more potent) of -0.633.

Consider TTACTGTGCTTTCACATTGTTT, for which the sensor-assay potency score (higher = more potent) was -1.55.

In turn, TATAGTTTGAGTGTTACAGATT registered a sensor-assay potency score (higher = more potent) of -0.877.

In turn, TCCATTGTGCATCTTCTCCAGA returned a sensor-assay potency score (higher = more potent) of -0.921.

As to TTGGTAGCCATTAATTCTGGGT, the sensor-assay potency score (higher = more potent) is -0.032.

As to TAGTCGAGTGAGACCGGCCGTG, the sensor-assay potency score (higher = more potent) is -0.508.

In a further assay the target is LHFPL3. The description is as above. As to conditions: shRNA.
In turn, ATATCTTGTACACAGTGGCCGT showed a sensor-assay potency score (higher = more potent) of -1.29.

As for TACATGTTAACTCTAGAGCATT, the sensor-assay potency score (higher = more potent) was -1.25.

As for TAATCCATGATCACATCTCTTT, the sensor-assay potency score (higher = more potent) was -0.691.

TTAAACAGAACACAGACTTGGT registered a sensor-assay potency score (higher = more potent) of 0.0174.

On to TTTTACTTCATCTGAGTCCCAG, for which the sensor-assay potency score (higher = more potent) amounted to 0.0126.

For the sequence TATCTTGTACACAGTGGCCGTG, the sensor-assay potency score (higher = more potent) is -0.302.

Take TAGCCTATAATATTACACGTGA: the sensor-assay potency score (higher = more potent) is -0.577.

With TTAGTTGTTAACTACTTCCAGA, the sensor-assay potency score (higher = more potent) is -0.755.

TTTACTTCATCTGAGTCCCAGC displayed a sensor-assay potency score (higher = more potent) of -0.606.

TTAGCTTGTGTTCATTCTCAGG registered a sensor-assay potency score (higher = more potent) of -1.28.

The sequence TAAAATAGGAATGTGGTCCTAA showed a sensor-assay potency score (higher = more potent) of 0.497.

As to TACTTGTCTGTCTTTTCTCCAC, the sensor-assay potency score (higher = more potent) was -0.0892.

The next assay deals with LHFPL4. Described as above. Particulars: shRNA.
With AAGTCGGTGAAGGAGCCCCGGC, the sensor-assay potency score (higher = more potent) was -1.53.

Consider AAATCTTTGTTCTCCGGCTTGA, for which the sensor-assay potency score (higher = more potent) was -0.165.

As for TCCGCATGTAGTGCTCGTGGTA, the sensor-assay potency score (higher = more potent) was -1.39.

AAGAGCTGCATCCAGGCGCAGA gave a sensor-assay potency score (higher = more potent) of -1.19.

The sequence AGATCTTGTAGACCGTAGCCGT yielded a sensor-assay potency score (higher = more potent) of -1.61.

TTCCGCATGTAGTGCTCGTGGT showed a sensor-assay potency score (higher = more potent) of -0.829.

Sequence AAAATCTTTGTTCTCCGGCTTG displayed a sensor-assay potency score (higher = more potent) of -0.289.

On to TTGTAGACCGTAGCCGTGTTGC, for which the sensor-assay potency score (higher = more potent) is -0.989.
